Compound activity from PubChem.
mHTT CaM bind: mutant huntingtin-calmodulin interaction inhibitors – biochemical, AlphaScreen, primary screen. P42858. AlphaScreen His-mHTT/GST-CaM binding, luminescence. inhibition, % at 15 µM. actives 3.6% (n = 190,000)
Pf apPOL inh: Pf-apPOL inhibitors, biochemical, fluorescence. Recombinant Pf-apPOL, molecular beacon fluorescence, 1.5 h. inhibition, % at 10 µM. actives 0.25% (n = 210,000). AID 1794808, 2022
Each line names hits and unclear results; the compound was inactive in the other large screens; ! = not confirmed by another sample. Hits are enriched below; roughly 3.5% of the tested compounds scored in any of these assays. Cut-off read from the data, not from the text of the source: active = inhibition above about 50%; inactive = the rest.

O=C(O)COCC(=O)Nc1cccnc1	none (no result: mHTT CaM bind)
O=C(c1ccccc1F)N1CCN(Cc2noc3ccccc23)CC1	none
CC(CCc1ccccc1)NC(=O)c1cnn2c(-c3ccccc3)ccnc12 (stereo unspecified)	none
COc1ccc(CN2CCCC2c2cc(C)on2)cc1 (stereo unspecified)	none
CN(C)C(=O)c1csc(N2CCN(c3cccc(Cl)c3)CC2)n1	mHTT CaM bind 53
CN1CCCN(Cc2cccc(Cl)c2)CC1	none
COc1cccc(CN2CCc3nc(N4CCC(C)CC4)ncc3C2)c1OC	none
COc1ccccc1CNC(=O)c1cnn2c(C)c(Cc3cccc(Br)c3)c(C)nc12	none
CC1(C)Nc2ccccc2-c2c1ssc2=S	none (no result: Pf apPOL inh)
Cc1nn(CCCC(=O)Nc2sc3c(c2C#N)CCC(C(C)(C)C)C3)c(C)c1[N+](=O)[O-] (stereo unspecified)	none
CSc1ccc(C2Nc3ccc4ncccc4c3C3=C2C(=O)CCC3)cc1 (stereo unspecified)	none
CN(C)c1ccc2cccc(O)c2n1	none
O=[N+]([O-])c1ccc(-c2nnn(CNc3ccccc3)n2)cc1	mHTT CaM bind 53
Cc1ncsc1CN1CCC(C(C)O)CC1 (stereo unspecified)	none
CCOc1cc(CNc2ccccc2SC)ccc1O	none
Cn1nc(C(=O)NCc2ccc(F)cc2)c2c1CCN(C(=O)c1ccccc1F)C2	mHTT CaM bind 82
N#CC(C#N)=C(SCc1c(F)cccc1Cl)SCc1c(F)cccc1Cl	Pf apPOL inh 72! (no result: mHTT CaM bind)
O=C1CCN(Cc2ccccc2)CCN1[C@H](CSc1ccccc1)Cc1ccccc1	none
Cc1cccc(N2COc3cc4c(cc3C2)OCO4)c1	mHTT CaM bind 59
O=C(NCCCN1CCCc2ccccc21)C1CCc2nc(N3CCOCC3)ncc2C1 (stereo unspecified)	none
O=C(c1c[nH]c2ccccc12)N1CCC2(CC1)NC(=O)N(Cc1cccc(Cl)c1)C2=O	mHTT CaM bind 100
c1ccc2c(c1)nc1nc[nH]n12	none
CC(C)c1nc(N2CCCC2=O)sc1C(=O)N1CCN(c2ccccc2F)CC1	mHTT CaM bind 55
COC(=O)c1sccc1-c1ccc(C(C)=NNc2c([N+](=O)[O-])cc(C(F)(F)F)cc2[N+](=O)[O-])o1	none (no result: mHTT CaM bind)
N#Cc1ccc(S(=O)(=O)N2CCc3c(nc(-c4ccc(F)cc4)[nH]c3=O)C2)cc1	none
Cc1cc(O)c2c(c1)OC(=Cc1cccc(Br)c1)C2=O	mHTT CaM bind 56
COc1ccc(NC(=O)c2c(NC(=O)CNCCO)sc3c2CCC3)cc1	mHTT CaM bind 62
O=C(Nc1ccc(C(F)(F)F)cc1)c1ccc(S(=O)(=O)NCCc2ccccc2)o1	none
O=C1C(=Nc2ccccc2)c2ccccc2N1CN1CCN(Cc2ccc3c(c2)OCO3)CC1	none
COc1cccc(CNC(=O)C2(C)CCCN(C(=O)Nc3cccc(F)c3)C2)c1 (stereo unspecified)	none
C(=Nc1c2ccccc2nc2ccccc12)c1ccco1	mHTT CaM bind 55.8 (no result: Pf apPOL inh)
Nc1ccc2[nH]c3ccccc3c2c1	mHTT CaM bind 99
COc1cccc(C(=O)Nc2ccc(C)cc2NC(=O)c2cccc(OC)c2)c1	none
COc1ccccc1NC(=O)c1cccc(N2CCNC(c3ccccc3)C2)n1 (stereo unspecified)	mHTT CaM bind 72
Cc1ccc(F)cc1NC(=O)Cn1nc(N2CCC(C)CC2)c2ccccc2c1=O	none
O=C1c2cccnc2C(=O)N1c1ccc(Oc2ccc(N3C(=O)c4cccnc4C3=O)cc2)cc1	mHTT CaM bind 99.0
Cc1oc(C2CCN(S(=O)(=O)c3cc(F)ccc3F)CC2)nc1C(=O)N(C)C	none
Cc1nc(-c2ccncc2)nc2c1CCC(=O)N2Cc1cccs1	none
COc1cc(OC)c(CNc2ccc3cn[nH]c3c2)cc1Br	mHTT CaM bind 55
CCNC(=O)C1CC(c2ccc(CC)cc2)CN(C(=O)c2ccoc2)C1 (stereo unspecified)	none
N#CC1=C(N)Oc2n[nH]c(-c3cccs3)c2C1c1cccs1 (stereo unspecified)	none
Cc1cccc(NC(=O)c2ccc(-c3cccc(F)c3)nc2)c1	none
CC(=O)N1N=C(c2ccccc2)CC1c1ccc(N(C)C)cc1 (stereo unspecified)	none
Cc1ccccc1C(=O)N1CCC2(C1)NCc1ccccc1NC2=NC(C)(C)C (stereo unspecified)	none
CCOc1cc(/C=C(\C#N)c2nn(CCO)c(N)c2C#N)cc(I)c1OC	mHTT CaM bind 52
Cc1ccc(N=Cc2cc([N+](=O)[O-])ccc2O)c(Br)c1	none
O=C(Nc1ccc2c(c1)OCO2)N1CCCCCC1c1ccc(Cl)cc1 (stereo unspecified)	none
CN1CCN(CC(=O)NCC23CC4CCC(CC(C4)C2)C3)CC1	none
